Consider two molecules from the supplement of paper PMC8728848.

Shown is part of a subset that was picked to be rich in the strongest signals.

Common to all, as to test: glycan array binding signal (z-score within array); higher = stronger binding
What all share (settings): glycan notation: IUPAC condensed, linker removed

The target of experiment [1] is Gal3S(b1-4)[Fuc(a1-3)]GlcNAc6S. In short, it runs like this:
(§1)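 Columns mapping to the same glycan were averaged after glycan names were converted to IUPAC-condensed notation. The data come from 3228 arrays in the Consortium for Functional Glycomics database, limited to those with an available protein sequence. Binding is reported as a within-array Z-score averaged across arrays of one protein sequence and across linkers.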

The target in experiment [2] is GlcNAc(a1-3)Gal(b1-4)GlcNAc. In short, it runs like this: as §1
Experiment [3] deals with GlcNAc(a1-4)Gal(b1-3)GlcNAc. An outline of the steps: as §1
Experiment [4] has as its target GlcNAc(b1-3)Gal(b1-4)GlcNAc(b1-6)[GlcNAc(b1-3)]Gal(b1-4)GlcNAc. An outline of the steps: as §1
Experiment [5] addresses Man(a1-2)Man(a1-2)Man(a1-3)Man. An outline of the steps:
as §1

The target of experiment [6] is Neu5Ac(a2-3)Gal(b1-3)GlcNAc. In short, it runs like this: as §1
Experiment [7] deals with Neu5Ac(a2-3)Gal(b1-4)GlcNAc(b1-3)Gal(b1-3)GlcNAc. In short, it runs like this: as §1
Experiment [8] concerns the target Neu5Ac(a2-3)Gal(b1-4)[Fuc(a1-3)]GlcNAc. An outline of the steps:
as §1

The target in experiment [9] is Neu5Ac(a2-6)Gal(b1-4)GlcNAc(b1-2)Man(a1-3)[GlcNAc(b1-2)Man(a1-6)]Man(b1-4)GlcNAc(b1-4)GlcNAc. An outline of the steps: as §1
Experiment [10] addresses Neu5Ac(a2-6)Gal(b1-4)GlcNAc(b1-3)Gal(b1-3)GlcNAc. In short, it runs like this: as §1
Experiment [11] concerns the target Neu5Ac(a2-8)Neu5Ac(a2-3)[GalNAc(b1-4)]Gal(b1-4)Glc. An outline of the steps:
as §1

Experiment [12] deals with Neu5Ac9Ac(a2-3)Gal(b1-4)GlcNAc. In short, it runs like this:
as §1

Experiment [13] has as its target Neu5Ac9Ac(a2-6)Gal(b1-4)GlcNAc. An outline of the steps: as §1
In experiment [14] the target is Neu5Gc(a2-3)Gal(b1-4)GlcNAc(b1-3)Gal(b1-4)GlcNAc(b1-2)Man(a1-3)[Neu5Gc(a2-3)Gal(b1-4)GlcNAc(b1-3)Gal(b1-4)GlcNAc(b1-2)Man(a1-6)]Man(b1-4)GlcNAc(b1-4)GlcNAc. In short, it runs like this:
as §1

In experiment [15] the target is Fuc(a1-2)Gal(b1-3)[Fuc(a1-4)]GlcNAc. In short, it runs like this: as §1
The next experiment concerns the target Fuc(a1-2)Gal(b1-4)Glc6S. An outline of the steps: as §1
In experiment [16] the target is Fuc(a1-2)Gal(b1-4)[Fuc(a1-3)]GlcNAc(b1-3)Gal(b1-4)[Fuc(a1-3)]GlcNAc. In short, it runs like this:
as §1

The next experiment addresses Fuc(a1-2)Gal6S(b1-4)Glc. In short, it runs like this:
as §1

In experiment [17] the target is Fuc(a1-2)[GalNAc(b1-3)]Gal. An outline of the steps:
as §1

For experiment [18], the target named is Fuc(a1-3)[Gal(b1-4)]Glc6S. An outline of the steps:
as §1

In experiment [19] the target is Fuc(a1-3)[Gal(b1-4)]GlcNAc(b1-3)GalNAc. An outline of the steps: as §1
Experiment [20] deals with Fuc(a1-3)[Gal3S(b1-4)]GlcNAc6S. In short, it runs like this:
as §1

Another experiment has as its target Gal(a1-2)Gal. In short, it runs like this: as §1
The target of another experiment is Gal(a1-3)Gal. An outline of the steps:
as §1

Experiment [21] deals with Gal(a1-3)Gal(b1-4)GlcNAc(b1-3)GalNAc. An outline of the steps: as §1
The target of experiment [22] is Gal(a1-4)Gal(b1-4)GlcNAc(b1-2)Man(a1-3)[Gal(a1-4)Gal(b1-4)GlcNAc(b1-2)Man(a1-6)]Man(b1-4)GlcNAc(b1-4)GlcNAc. In short, it runs like this:
as §1

In another experiment the target is Gal(a1-6)Glc. An outline of the steps: as §1
The target in experiment [23] is Gal(b1-4)GlcNAc(b1-2)Man(a1-6)[Man(a1-3)]Man(b1-4)GlcNAc(b1-4)GlcNAc. An outline of the steps:
as §1

In experiment [24] the target is Gal(b1-4)GlcNAc(b1-3)Gal(b1-4)GlcNAc. An outline of the steps:
as §1

Experiment [25] has as its target Gal(b1-4)GlcNAc(b1-3)[Gal(b1-4)GlcNAc(b1-6)]GalNAc. In short, it runs like this:
as §1

Experiment [26] has as its target Gal(b1-4)GlcNAc(b1-6)GalNAc. In short, it runs like this:
as §1

The next experiment has as its target GalNAc(b1-3)Gal. An outline of the steps:
as §1

The target of experiment [27] is GalNAc(b1-3)Gal(a1-4)Gal(b1-4)GlcNAc(b1-3)Gal(b1-4)Glc. An outline of the steps:
as §1

For experiment [28], the target named is GlcNAc(b1-2)[GlcNAc(b1-4)]Man(a1-3)[GlcNAc(b1-2)Man(a1-6)]Man(b1-4)GlcNAc(b1-4)GlcNAc. An outline of the steps: as §1
In the next experiment the target is GlcNAc(b1-4)GlcNAc. In short, it runs like this:
as §1

The target of a further experiment is GlcNAc(b1-6)GalNAc. In short, it runs like this:
as §1

A further experiment concerns the target Man(a1-2)Man(a1-3)Man. In short, it runs like this:
as §1

Experiment [29] has as its target Man(a1-2)Man(a1-3)[Man(a1-2)Man(a1-6)]Man(a1-6)[Man(a1-2)Man(a1-2)Man(a1-3)]Man. In short, it runs like this:
as §1

The target of experiment [30] is Man(a1-3)[Man(a1-6)]Man(a1-6)[Man(a1-3)]Man(b1-4)GlcNAc(b1-4)GlcNAc. In short, it runs like this:
as §1

For experiment [31], the target named is Neu5Ac(a2-3)Gal(b1-3)GlcNAc(b1-3)Gal(b1-3)GlcNAc. An outline of the steps:
as §1

Experiment [32] deals with Neu5Ac(a2-3)Gal(b1-3)[Fuc(a1-4)]GlcNAc(b1-3)Gal(b1-3)[Fuc(a1-4)]GlcNAc. An outline of the steps: as §1
For experiment [33], the target named is Neu5Ac(a2-3)Gal(b1-3)[Neu5Ac(a2-3)Gal(b1-4)]GlcNAc. An outline of the steps: as §1
The target in experiment [34] is Neu5Ac(a2-3)Gal(b1-4)GlcNAc(b1-6)[Gal(b1-3)]GalNAc. In short, it runs like this:
as §1

In experiment [35] the target is Neu5Ac(a2-3)Gal(b1-4)[Fuc(a1-3)]GlcNAc(b1-3)GalNAc. In short, it runs like this: as §1

B1: Epa10 (protein)
chain: MNEKIFRYLTLLFLFELARSLPVEDKLNIKKVFEKRAVDFTPFAHYPRPEGCSSPPNSVSVGLHMNLYNYPYLYVKPSTKGMFTNDTNSDADGETDGDSAGGIEGRAGQCWNPEYQDPNFPRFGYKQYGEFGASDNVNGDISWDHNEFTEGCKPVLAALPPGYNYPDEITFSNFTMVLSGYFKPKTSGVYKFELKADDFILFNFGAKNAFECCNREESIDNFGPYVAYAMWPNQADQELEVYLFEDSYYPLRLFYNNRDYHSKFKIGFYPPGQTTITFDFDGYLFMLDDTGNECRDSIRYRTVCDDKVVDDTTYSTRYSTSMVPGGGSDVITIYYIRMKCEEEDCLGQWDPINNVCYSPDDCADDGGYWNGQMCDQSCKLEGGIVNPDTGDCDKSCIESGGFLDENGNCDTTCRDDGGMLVEGQCDYQCKEAGGILVGDHCDTTCVDSGGKLNEDGTCDHSCRDQGGQLDENGECDTSCKDSGGMLIEGECDTSCKDEGGQLDDNNECINHCKDQGGIIDENGNCDTSCKDSGGKLDESGACDTSCRDDGGIIDENGNCNTTCRDDGGIIVGDHCDTSCRDAGGILIEDHCDTTCRDSGGKLNEDGTCDHSCRDQGGQLDENGKCDYSCKNGGGKLDEDGNCDMSCKENGGKLDENGDCDLSCKEDGGKLDGNGDCDYSCKEEGGVIDESGNCNTTCKDSGGQIIDGECNYGCIEVGGVVIDGECDTSCIDSGGILDGDGNCDRSCIESGGVLEDGACNTTCRDSGGQLNVDGTCDTSCRDDGGMLVEGQCDYQCKEAGGILEDGECVFPPTSSSTSETSSTTDQSSLQSDDSSMESSSTPMDSSTIESSSSEIITSESESESVPIASSSSEVMTSESESESIPILTSSSEIPIASSSSEIPVASSSSEIIIPESESESVPVASSSSEIPIASSSSEIPVASSSSEIPVASSSSEIIIPESESESIPIESTSSEAVSSRSESDSSYPTPTPTTTTITTWPNPIQPTTSNSSPIVSSSTETPGIAESSSRISDLESSRRTSILGDDRTRTRTTITSTITEDGQIITITTTVTGFVPEPTGETEGNGSDDENPENPIENNTDENEFLDPEFTDDIPDDPAGPEDNGNGPVNPEQGNDNDPVNLEDSGNNGAVNPEQAPVNDEDNGGNDPVNPEQDNNNGPANPGQDSTNGSGNSDQIDNNPPTPEENAGDGNSNGNDPADPSRRTSILGDERTRASPGGTSQPTGANGNVNGNSPGANVNGGGTGNSNNNNNNNNNNNNGNAPNGGDGSNGDANQGPSRRTSLLGDERTRAGQAAPTGGSSPDNGIAGDTSNNGGAIVSQQVDDGGAGSPRRTSILGDVRSRTTLNGEVLNFEGSGVRRAVAGNLALPLMMVGLVFNL
For the molecule B1, the “glycan array binding signal (z-score)” value in experiment [1] is -0.35; in [2], -0.222; in experiment [3], -0.238; in [4], -0.312; in experiment [5], -0.264; in [6] it was -0.234. The “glycan array binding signal (z-score)” value was -0.284 in [7]; -0.278 in experiment [8]; -0.287 in [9]; -0.258 in experiment [10]; -0.27 in experiment [11]; -0.271 in experiment [12]. For the same molecule, the “glycan array binding signal (z-score)” value is -0.297 in [13] and -0.292 in experiment [14].

B2: cupB6 (Pseudomonas aeruginosa), Q02SP7 (protein)
chain: MSMRLFPGRVSLRRRPGAQARQALVLGLCCLTGGQAWALNEVALNCSFGNGKGLPWRVVNELTSGTAKGTVLFARPVSLFLSYKPQASQEAHELVLGGNWSGVGYPGPYGTVASDVKGIGYRISVDAQDGVKRVIPVDNQPHALDKRVTSFSGSTTSDYLQELVLTVDPGELPAGDLKVTSVSGSATLNLWAVDRLKGEASIGSVLAVPADNYPTGVCRKPYSLIGPASIAIGGGPPPPPIPKKCKVEVGREINVKLGSVALKNFPRVNDTSTERSFDISLSECAALAKPEIAFRDKYVSAQQADPTILSLKSGGAAGFGIVVKNGLDQQRIRFDGTPYPMRRVGDSADLPLSAAYIRIGAEGELKAGVADGAAEFTFTFP
On to B2, for which the “glycan array binding signal (z-score)” value in experiment [15] was 19.6; in the experiment with Fuc(a1-2)Gal(b1-4)Glc6S it was 0.336; in [16] it was 0.023; with Fuc(a1-2)Gal6S(b1-4)Glc it was 0.068; in experiment [17], -0.269; in experiment [18], -0.171. For the same molecule, the “glycan array binding signal (z-score)” value was 0.027 in [19]; 0.36 in [20]; -0.079 with Gal(a1-2)Gal; -0.05 with Gal(a1-3)Gal; 0.099 in [21]; 0.472 in experiment [22]. Moreover, the “glycan array binding signal (z-score)” value with Gal(a1-6)Glc is -0.09; in experiment [23], 0.004; in experiment [24] it was -0.185; in experiment [25], -0.207; in experiment [26] it was -0.128; in the experiment with GalNAc(b1-3)Gal it was 0.216. Also, the “glycan array binding signal (z-score)” value in experiment [27] was -0.12; in [28], -0.121; with GlcNAc(b1-4)GlcNAc, -0.037; with GlcNAc(b1-6)GalNAc, -0.194; in the experiment with Man(a1-2)Man(a1-3)Man, 0.328; in experiment [29] it was 0.065. For the same molecule, the “glycan array binding signal (z-score)” value was -0.11 in [30]; 0.048 in experiment [31]; 0.124 in experiment [32]; -0.26 in experiment [33]; -0.006 in experiment [34]; 0.376 in experiment [35].
